Screens: PubChem BioAssay, National Center for Advancing Translational Sciences (NCATS)
IL-1B inflam inh: blocks inflammasome-driven IL-1 beta release. hit rate 4.7% among 360,000. THP-1 LPS/ATP IL-1B secretion, AlphaLISA, 16 h; hits give low values. activity change, % at 57.5 µM; in the data active means activity change below about -50%; inconclusive means mostly about -30% to -49%
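Secreted IL-1B measured by AlphaLISA bead assay after 16 h compound exposure of THP-1 cells; compounds (final up to 57.5 uM) added 1 h before LPS (250 ng/mL) and ATP (1.25 mM) stimulation; lower signal means less secretion.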
MCF10A rerep: DNA re-replication induction in MCF 10a cells; MCF 10A DNA re-replication, Hoechst nuclear intensity, 48 h; Potency, µM (top dose mostly 46.1 µM), usual class: activators; hit rate 2.9% among 350,000; further: nearly all actives have a fitted effect of over 50% in size
VP16 counter: inhibits Gal4-VP16 luciferase reporter, ROR gamma counter-screen | Drosophila S2 Gal4-VP16 UAS-luciferase, luminescence, 20 h | Potency, µM (doses to about 53.6 µM), hits mostly inhibitors | hit rate 3.5% among 310,000;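 further: Gal4-VP16 expression switched on by copper sulfate through the metallothionein promoter; nearly all actives have a fitted effect of over 50% in size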
RORgamma inh: ROR gamma (mouse) transcription inhibition. P51450. Drosophila S2 Gal4-RORgamma UAS-luciferase reporter, 20 h. Potency, µM (series often up to 53.6 µM), hits mostly inhibitors. hit rate 5.4% among 310,000. AID 2551; further: nearly all actives have a fitted effect of over 60% in size
Target sequence (P51450 whole entry, looked up, the tested form may be a part): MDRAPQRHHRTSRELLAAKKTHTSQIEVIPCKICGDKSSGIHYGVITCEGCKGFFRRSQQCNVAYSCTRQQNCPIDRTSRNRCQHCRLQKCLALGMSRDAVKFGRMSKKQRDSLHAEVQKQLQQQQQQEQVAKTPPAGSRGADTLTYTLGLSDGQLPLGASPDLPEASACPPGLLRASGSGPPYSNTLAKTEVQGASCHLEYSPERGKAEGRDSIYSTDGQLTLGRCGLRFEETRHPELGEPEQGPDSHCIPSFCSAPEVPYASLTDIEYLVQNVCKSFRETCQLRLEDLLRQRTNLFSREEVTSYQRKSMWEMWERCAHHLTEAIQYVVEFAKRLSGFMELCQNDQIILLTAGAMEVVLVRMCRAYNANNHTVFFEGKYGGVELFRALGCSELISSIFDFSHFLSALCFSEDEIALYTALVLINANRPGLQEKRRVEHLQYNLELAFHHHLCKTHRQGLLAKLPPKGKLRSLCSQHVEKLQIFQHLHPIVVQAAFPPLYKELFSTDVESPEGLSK
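In this cell-based reporter format, copper sulfate (700 uM final) drives Gal4–ROR gamma fusion expression from a metallothionein promoter in Drosophila Schneider cells; compounds preincubated 1 hr, reporter read after 20 hr at ambient temperature.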
SW480 rereplic: inducers of DNA re-replication in SW480 colon cancer cells; SW480 DNA re-replication, Hoechst DNA content imaging, 48 h; Potency, µM (doses to about 46.1 µM), most hits filed as activators; hit rate 1.8% among 340,000; further: nearly all actives have a fitted effect of over 55% in size
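DNA re-replication was detected as more nuclei of elevated Hoechst intensity after 48 hr exposure to compound (23 nL pinned per well of 250 cells).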
Large screens that a line does not name were inactive. An excerpt weighted towards active compounds, which were near 11% of everything screened. Unless noted, the call rests on the fitted dose curve; in most records, active means well fitted curve in the direction sought with a large enough effect; inconclusive means small, poorly fitted or top-dose-only effect, or another doubt; inactive means no such curve, though single readings can be large; an effect the other way counts as inactive or inconclusive.

O=C(CN1C(=O)c2cccnc2Oc2ccc(Cl)cc21)N1CCOCC1	none
C=CCn1c(-c2oc3nc(-c4ccccc4)cc(-c4ccccc4)c3c2N)n[nH]c1=S	MCF10A rerep 7.31µM, RORgamma inh inconclusive, SW480 rereplic 8.2µM
Cc1ccc(N(CC(=O)Nc2cc(C)cc(C)c2)S(=O)(=O)c2c(C)noc2C)cc1	MCF10A rerep inconclusive, VP16 counter 11.2µM, SW480 rereplic inconclusive
COc1ccc(C(=O)C=Cc2ccc(OCc3ccccc3)c(OC)c2)cc1OC	IL-1B inflam inh -90 (no result: MCF10A rerep, VP16 counter, RORgamma inh, SW480 rereplic)
O=C(N/N=C/c1cn(-c2cccs2)nc1-c1ccccc1)c1ccccc1Br	IL-1B inflam inh inconclusive, VP16 counter 6.3µM, RORgamma inh 5.6µM
COc1cc(OCc2ccccc2)c(C(=O)/C=C/c2ccc3c(c2)OCO3)c(OC)c1OC	IL-1B inflam inh -91, MCF10A rerep 15µM, SW480 rereplic inconclusive (no result: VP16 counter, RORgamma inh)
COc1ccc(Oc2ncc3ncc(=O)n(Cc4cccc(OC)c4)c3n2)cc1	none (no result: IL-1B inflam inh, MCF10A rerep, SW480 rereplic)
COc1cnc(-c2ccccn2)nc1Sc1ccccc1	VP16 counter 11µM, RORgamma inh 2.5µM, SW480 rereplic inconclusive
CC(=O)OC1C(=O)N(Cc2ccccc2)C1c1ccc(C)cc1 (stereo unspecified)	MCF10A rerep inconclusive (no result: VP16 counter, RORgamma inh)
COc1ccc2[nH]c(C)c(CCNC(=S)Nc3cccc(C)c3C)c2c1	VP16 counter inconclusive, RORgamma inh 7.1µM
COc1cc(/C=C(\C#N)c2nnc(N3CCOCC3)n2-c2ccccc2)ccc1O	SW480 rereplic 6.5µM
CC(/C=C1\SC(=S)N(NC(=O)c2cccc(O)c2)C1=O)=C\c1ccccc1	IL-1B inflam inh -100.8, MCF10A rerep 11.6µM, VP16 counter inconclusive
Cc1c(Cl)cccc1NC(=S)N/N=C/c1ccccc1Cl	VP16 counter 4.5µM, RORgamma inh 1µM
CCn1c(NCCCO)nc2c(c1=O)C(C)(CC)Cc1ccccc1-2 (stereo unspecified)	IL-1B inflam inh -57.5
O=C(CC(C(=O)c1ccccc1)c1ccccc1)c1ccccc1 (stereo unspecified)	IL-1B inflam inh inconclusive (no result: VP16 counter, RORgamma inh)
Nc1nonc1-n1nnc(C(=O)N/N=C/c2ccccc2F)c1CN1CCc2ccccc21	RORgamma inh inconclusive
CC(C)(C)c1ccc(CC(=O)N2CCC2(C)C(=O)NCc2ccc3c(c2)OCO3)cc1 (stereo unspecified)	none (no result: MCF10A rerep, VP16 counter, RORgamma inh, SW480 rereplic)
O=C(CCC(=O)Nc1ccc(F)cc1)N/N=C/c1ccc(O)cc1	none
Cc1nc(Oc2ccc(S(=O)(=O)N3CCOCC3)cc2Cl)c2c3c(sc2n1)CCCC3	IL-1B inflam inh -52, SW480 rereplic inconclusive
Cc1nc(Sc2nnnn2C)c2c3c(sc2n1)CCC3	IL-1B inflam inh -57, MCF10A rerep 1.5µM, SW480 rereplic 5.8µM
Nc1nc2sc3c(c2cc1C(=O)NCC(=O)O)CCCC3	VP16 counter inconclusive, RORgamma inh 10µM
CCN(C[C@H]1N[C@@](Cc2ccccc2)(C(=O)OC)[C@H]2C(=O)N(C)C(=O)[C@@H]12)C(=O)c1ccc(F)cc1	MCF10A rerep 0.82µM (no result: VP16 counter, RORgamma inh)
COc1cc(C(=O)Nc2ccc3c(c2)Cc2ccccc2-3)cc(OC)c1OC	MCF10A rerep 8.2µM
CCC(C(=O)NCCC1=CCCCC1)n1nc(C)c2c(C)n(-c3ccccc3)nc2c1=O (stereo unspecified)	RORgamma inh 4.47µM
COc1ccc(NC(=O)CSc2nc(C)c3c(c2C#N)CCCC3)cc1	none
CN1C2C=C3C(C#N)=C(N)C(C#N)(C#N)[C@H](c4c(F)cccc4F)[C@H]3C1CC2 (stereo partly specified)	IL-1B inflam inh -92.5
S=C(NCCCc1ccccc1)Nc1ccccc1Cl	IL-1B inflam inh inconclusive, MCF10A rerep inconclusive, RORgamma inh inconclusive
COc1ccc(CCNC(=O)Cc2ccc(OCc3ccccc3)c(OC)c2[N+](=O)[O-])cc1OCc1ccccc1	MCF10A rerep inconclusive, VP16 counter 3.2µM, RORgamma inh inconclusive
COn1c(-n2nc(C)cc2C)nc2ccccc2c1=O	VP16 counter 7.08µM, RORgamma inh 7.94µM
C=CC[C@@H](CC(=O)N(CCO)Cc1ccccc1)C(=O)N[C@@H](COC(=O)[C@@H](CC=C)Cc1ccc(F)cc1)Cc1c[nH]c2ccccc12	IL-1B inflam inh -52, MCF10A rerep inconclusive (no result: VP16 counter, RORgamma inh)
COc1ccc(Oc2ncc3nc(-c4cccc(C#N)c4)c(=O)n(Cc4cccc(OC)c4)c3n2)cc1	none (no result: IL-1B inflam inh, MCF10A rerep, SW480 rereplic)
CCCN1CN(Cc2ccccc2)CNC1=S	VP16 counter 7.08µM, RORgamma inh 6.31µM
O=C(O)[C@H]1CCCNC1	none (no result: IL-1B inflam inh, MCF10A rerep, SW480 rereplic)
CCOc1cc(/C=N/NC(N)=S)cc(Br)c1OCc1ccccc1C	MCF10A rerep inconclusive, VP16 counter 2.5µM, RORgamma inh 0.79µM
Cc1cc(SCC(=O)Nc2ccc(O)cc2)n2nc(C)c(-c3ccccc3)c2n1	IL-1B inflam inh -79.9, MCF10A rerep inconclusive
CC1(C)CC2CC(C)(CN2S(=O)(=O)c2ccc(C(=O)Nc3cccc(S(=O)(=O)N4CCOCC4)c3)cc2)C1 (stereo unspecified)	MCF10A rerep inconclusive, VP16 counter 0.5µM, RORgamma inh inconclusive
O=C(C(c1ccccc1)N1CCOCC1)N1CCOCC1 (stereo unspecified)	none
Cc1cccc(NC(=O)c2nc[nH]c2C(=O)N[C@@H](C)C(=O)OCc2ccccc2)c1	MCF10A rerep inconclusive, VP16 counter 13µM, RORgamma inh 8.9µM
Cc1ccc(C)c(NC(=O)COC(=O)c2cc3ccccc3oc2=O)c1	none (no result: VP16 counter, RORgamma inh)
C=CCOc1ccc(/C=C2\SC(=Nc3cccnc3)NC2=O)cc1	none
Clc1ccc2c(N/N=C/c3cccnc3)ccnc2c1	MCF10A rerep inconclusive, VP16 counter inconclusive, RORgamma inh inconclusive, SW480 rereplic inconclusive
COc1ccc(Cl)cc1-c1cc(C(=O)NCc2ccccc2)[nH]n1	none (no result: MCF10A rerep, VP16 counter, RORgamma inh, SW480 rereplic)
N#Cc1cccnc1N1CCN(C(=O)c2ccco2)CC1	none
Cc1ccc2nc3c(cc(C(=O)NCC4CCCO4)c(=N)n3CC3CCCO3)c(=O)n2c1 (stereo unspecified)	MCF10A rerep 2.91µM, SW480 rereplic inconclusive
CN(N=Nc1nc[nH]c1C(N)=O)C1CCCCC1	none (no result: MCF10A rerep, VP16 counter, RORgamma inh, SW480 rereplic)
Cc1cccc(/C=N/n2c(C3CCCCC3)n[nH]c2=S)c1	VP16 counter 7.1µM, RORgamma inh 3.2µM
N#CC1=C2SCN(c3ccccc3)CN2C(=O)CC1c1cccs1 (stereo unspecified)	IL-1B inflam inh inconclusive
CC(Sc1nc(NC(C)(C)C)nc(N(C)C)n1)C(=O)Nc1ccccc1 (stereo unspecified)	IL-1B inflam inh -102
COc1cccc(NC(=S)NNC(=O)CCn2cc([N+](=O)[O-])cn2)c1	RORgamma inh inconclusive
CCN1CCCC(CO)(Cc2ccccc2)C1 (stereo unspecified)	none
CCN1CCN(C(=O)N[C@H](C(=O)N[C@@H]2C(=O)N3C(C(=O)O)=C(CSc4nnnn4C)CS[C@@H]23)c2ccc(O)cc2)C(=O)C1=O	none (no result: IL-1B inflam inh, MCF10A rerep, SW480 rereplic)
CCN(C[C@H]1N[C@@](Cc2ccccc2)(C(=O)OC)[C@H]2C(=O)N(Cc3ccccc3)C(=O)[C@@H]12)C(=O)C1CCCCC1	SW480 rereplic inconclusive (no result: VP16 counter, RORgamma inh)
CCNC(=S)NCc1ccc(Cl)cc1	none (no result: VP16 counter, RORgamma inh)
Cc1ccc2ccc(C(Nc3ccccn3)c3ccccc3)c(O)c2n1 (stereo unspecified)	VP16 counter 4.5µM, RORgamma inh 5µM
